Five compounds from PubChem BioAssay can be followed below.

SMILES strings stand for the structures. The source made the active and inactive calls.

Assay [1] relates to Human papillomavirus type 1a protein E7 (residues 44-93). The assay is described as follows: HPV1a E7 fragment binders on microarrays, primary screen, biochemical, small-molecule microarray, residues 44-93, 635 nm fluorescence (AID 1108).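 Note: E7 fragment applied at 1 µg/mL in TBST for 1 h at 4 C; score combines spot fluorescence with its signal to noise ratio.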 Particulars: small-molecule microarray binding, fluorescence 635 nm; higher = more signal.
The nature of assay [2]: modulators of HCV replicon luciferase signal, primary screen, HCV replication inhibitor project, Huh7 cells, luciferase reporter (AID 1109).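 Note: huh7 hepatoma cells harbouring a luciferase neomycin HCV replicon reporter; luciferase luminescence as measure of HCV replicon replication; test concentration not given here.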 The following applies: 48 h, higher = more signal.
The target in assay [3] is Left-right determination factor 2 (Homo sapiens) (UniProt O00292). The assay is described as follows: LEFTY2 binders on small-molecule microarrays, primary screen, biochemical, small-molecule microarray, 635 nm fluorescence scan (AID 1110). The following applies: LEFTY2 binding, higher = more signal.
Assay [4] concerns the target Calmodulin-1 (Homo sapiens) (UniProt P0DP23). As to the kind of experiment: CALM1 binders on microarrays, EGTA buffer, profiling panel, biochemical, small-molecule microarray, Cy5-labelled CALM1 (AID 1111).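 Note: labelled calmodulin applied in Tris saline Tween buffer holding calcium plus EGTA and DTT.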 The following applies: Cy5-CALM1 binding fluorescence, higher = more signal.
Assay [5] has the same target. The assay is described as follows: calcium-bound CALM1 binders on microarrays, profiling panel, artefact control for SMM control-protein annotation, biochemical, small-molecule microarray, Cy5-labelled CALM1, plus calcium (AID 1112).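 Note: score merges spot fluorescence with signal to noise from triplicate slides.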 Particulars: Cy5-CALM1 binding fluorescence, higher = more signal.
The nature of assay [6]: small-molecule microarray binders of probe aWnt5a, primary screen, biochemical, biotinylated probe, 635/667 nm fluorescence (AID 1113).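 Note: score merges 667 nm fluorescence intensity with signal-to-noise per printed feature.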 Particulars: higher = more signal.
A short description of assay [7]: small-molecule microarray binders of probe aShh, primary screen, biochemical, biotinylated probe, 635/667 nm fluorescence (AID 1114).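 Note: probe is biotin-labelled aShh protein from a stem cell growth factor screen; measures binding of labelled protein to compounds printed on the slide; score merges feature fluorescence at 667 nm with signal-to-noise.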 The following applies: higher = more signal.
Assay [8] is described as follows: small-molecule microarray binders of probe aNog, primary screen, biochemical, biotinylated probe, 635/667 nm fluorescence (AID 1115).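 Note: probe is biotinylated aNog protein used at 0.15 µg/mL for 1 h at 4 C; z-score combines 667 nm fluorescence of each spot with its signal to noise.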 Particulars: higher = more signal.
The target of assay [9] is Torsin-1A-interacting protein 1 (Homo sapiens) (UniProt Q5JTV8). As to the kind of experiment: LAP1 binders from COS7 cell lysate, primary screen, small-molecule microarray, 635/667 nm fluorescence (AID 1116). Particulars: COS7-hLAP1 lysate binding, 635 nm fluorescence, higher = more signal.
In assay [10] the target is Alpha-bungarotoxin (Bungarus multicinctus) (UniProt P60615). The assay is described as follows: alpha-bungarotoxin binders on microarray, profiling panel, artefact control for SMM control protein annotation, biochemical, small-molecule microarray, Alexa647 label, 635/667 nm fluorescence (AID 1117). Particulars: alpha-BTX-A647 binding fluorescence, higher = more signal.
Assay [11] has as its target Albumin (Bos taurus) (UniProt P02769). As to the kind of experiment: bovine serum albumin binders on microarray, profiling panel, artefact control for SMM control protein annotation, biochemical, small-molecule microarray, Alexa647 label, 635/667 nm fluorescence (AID 1118).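 Note: score merges 667 nm emission intensity and signal-to-noise per printed compound spot.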 Particulars: BSA-A647 binding, fluorescence 635 nm, higher = more signal.
The nature of assay [12]: small-molecule microarray binders of probe aXIP, primary screen, biochemical, NeuroSMM set, 635/667 nm fluorescence (AID 1119).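 Note: probe is the protein aXip251-270 applied at 1 µg/mL to compound-printed slides; binding of probe to printed compounds measured as 667 nm fluorescence plus signal to noise.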 Particulars: higher = more signal, called active from +8 up or from −8 down.
Assay [13] is described as follows: small-molecule binders of probe aNOTCH3, primary screen, biochemical, small-molecule microarray, 635/667 nm fluorescence (AID 1120).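 Note: probe is a biotin-tagged antibody raised against NOTCH3 rather than NOTCH3 protein; score merges spot fluorescence near 667 nm with spot signal to noise.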 Particulars: higher = more signal.
Assay [14] can be described thus: small-molecule binders of probe aNOTCH2, primary screen, biochemical, small-molecule microarray, 635/667 nm fluorescence (AID 1121).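 Note: score merges feature fluorescence read at 667 nm with its signal to noise.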 Particulars: higher = more signal.
The target of assay [15] is Carbonic anhydrase 2 (Homo sapiens) (UniProt P00918). As to the kind of experiment: CAII small-molecule binders, profiling panel, biochemical, small-molecule microarray, Alexa647-labelled CAII (AID 1122). Particulars: CAII-A647 binding fluorescence, higher = more signal.
Assay [16] in a line: COS7 lysate on small-molecule microarray, probe aHis, 635 nm (AID 1123).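 Note: z-score combines 667nm fluorescence intensity with signal-to-noise per printed compound spot.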 The following applies: COS7 cell lysate, fluorescence, higher = more signal.
Assay [17] is described as follows: compound binding in COS7 lysate, probe aLAP1, primary screen, cell lysate, small-molecule microarray (AID 1124).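 Note: lysate comes from COS7 cells expressing LAP1 and is applied at 0.3 µg/mL; score merges spot fluorescence near 667 nm with signal-to-noise over triplicate slides.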 Particulars: probe aLAP1, fluorescence, higher = more signal.
Assay [18] relates to Sam68 (KHDRBS1). The assay is described as follows: Sam68 small-molecule binders, primary screen, biochemical, small-molecule microarray, 635 nm fluorescence (AID 1125).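 Note: score merges 667 nm channel intensity with signal to noise over triplicate slides.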 The following applies: small-molecule microarray binding, higher = more signal.
Assay [19] deals with Chordin-like protein 2 (CHRDL2). As to the kind of experiment: CHRDL2 small-molecule binders, primary screen, biochemical, small-molecule microarray, 635 nm fluorescence (AID 1126).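 Note: printed compound slides probed with Chrdl2 protein at 4 µg/mL for 1 h at 4 C; score merges 667 nm emission intensity with signal to noise over three replicate slides.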 Particulars: small-molecule microarray binding, fluorescence 635 nm; higher = more signal.
The target of assay [20] is Concanavalin-A (Canavalia ensiformis) (UniProt P02866). As to the kind of experiment: ConA small-molecule binders, primary screen, artefact control for SMM control protein annotation, biochemical, small-molecule microarray, Alexa647 label, 635 nm (AID 1127).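 Note: z combines 667 nm emission intensity with signal-to-noise across three replicate slides.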 The following applies: ConA-A647 binding fluorescence, higher = more signal.
Sequence of Concanavalin-A (Canavalia ensiformis) (P02866 whole entry, looked up): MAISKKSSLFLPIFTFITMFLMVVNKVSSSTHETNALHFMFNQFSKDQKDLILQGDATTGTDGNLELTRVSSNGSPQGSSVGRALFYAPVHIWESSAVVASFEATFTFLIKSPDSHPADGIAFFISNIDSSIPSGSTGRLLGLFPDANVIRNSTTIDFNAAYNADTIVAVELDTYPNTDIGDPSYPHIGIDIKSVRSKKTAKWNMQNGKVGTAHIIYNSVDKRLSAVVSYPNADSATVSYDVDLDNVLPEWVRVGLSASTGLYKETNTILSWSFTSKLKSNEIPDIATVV

Sequence of Torsin-1A-interacting protein 1 (Homo sapiens) (Q5JTV8 whole entry, looked up): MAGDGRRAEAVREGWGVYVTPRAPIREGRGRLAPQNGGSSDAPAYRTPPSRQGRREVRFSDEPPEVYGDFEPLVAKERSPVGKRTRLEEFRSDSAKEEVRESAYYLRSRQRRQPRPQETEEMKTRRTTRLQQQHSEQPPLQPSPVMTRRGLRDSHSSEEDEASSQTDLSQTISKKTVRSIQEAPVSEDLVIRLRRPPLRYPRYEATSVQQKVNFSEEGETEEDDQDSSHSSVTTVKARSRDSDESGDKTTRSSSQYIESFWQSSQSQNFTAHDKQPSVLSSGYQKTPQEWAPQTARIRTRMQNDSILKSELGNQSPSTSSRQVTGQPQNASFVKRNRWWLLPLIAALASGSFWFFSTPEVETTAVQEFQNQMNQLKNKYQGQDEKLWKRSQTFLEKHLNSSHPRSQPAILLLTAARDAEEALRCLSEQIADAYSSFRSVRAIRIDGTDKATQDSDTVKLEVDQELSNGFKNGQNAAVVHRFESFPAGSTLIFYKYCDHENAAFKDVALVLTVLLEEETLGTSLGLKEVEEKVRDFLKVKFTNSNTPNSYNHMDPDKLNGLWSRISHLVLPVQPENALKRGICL
Sequence of Albumin (Bos taurus) (P02769 whole entry, looked up): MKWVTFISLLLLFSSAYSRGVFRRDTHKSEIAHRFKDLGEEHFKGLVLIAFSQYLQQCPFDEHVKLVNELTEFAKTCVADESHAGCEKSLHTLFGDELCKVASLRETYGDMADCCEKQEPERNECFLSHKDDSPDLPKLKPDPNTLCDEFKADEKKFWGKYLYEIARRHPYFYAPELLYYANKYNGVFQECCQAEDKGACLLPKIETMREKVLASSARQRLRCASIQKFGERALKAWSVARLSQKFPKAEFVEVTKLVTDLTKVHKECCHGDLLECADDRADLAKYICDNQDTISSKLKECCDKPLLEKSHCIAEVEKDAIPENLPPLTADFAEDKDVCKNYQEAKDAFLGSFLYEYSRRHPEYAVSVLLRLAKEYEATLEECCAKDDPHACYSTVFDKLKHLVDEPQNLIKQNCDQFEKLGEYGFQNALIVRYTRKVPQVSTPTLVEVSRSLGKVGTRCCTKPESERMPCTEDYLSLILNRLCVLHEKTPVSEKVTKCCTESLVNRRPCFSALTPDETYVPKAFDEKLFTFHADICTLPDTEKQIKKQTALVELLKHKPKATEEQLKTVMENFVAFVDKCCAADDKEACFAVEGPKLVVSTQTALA
Sequence of Left-right determination factor 2 (Homo sapiens) (O00292 whole entry, looked up): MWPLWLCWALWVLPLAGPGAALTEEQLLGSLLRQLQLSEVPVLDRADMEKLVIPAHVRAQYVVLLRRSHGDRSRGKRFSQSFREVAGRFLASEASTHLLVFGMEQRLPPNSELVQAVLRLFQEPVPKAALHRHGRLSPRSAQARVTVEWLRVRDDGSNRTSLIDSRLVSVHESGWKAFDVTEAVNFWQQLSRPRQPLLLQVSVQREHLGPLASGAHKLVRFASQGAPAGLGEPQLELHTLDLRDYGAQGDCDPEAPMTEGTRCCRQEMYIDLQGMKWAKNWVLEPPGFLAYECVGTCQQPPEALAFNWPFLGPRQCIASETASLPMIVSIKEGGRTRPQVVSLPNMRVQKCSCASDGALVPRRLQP
Sequence of Alpha-bungarotoxin (Bungarus multicinctus) (P60615 whole entry, looked up): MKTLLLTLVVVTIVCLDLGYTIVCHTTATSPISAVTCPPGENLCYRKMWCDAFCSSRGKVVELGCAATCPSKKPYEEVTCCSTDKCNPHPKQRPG

On to `C=CCC(OC(C)=O)[C@@H]1[C@@H](N(Cc2ccc(-c3ccccc3)cc2)C(=O)Cc2ccc(F)cc2)c2cc(OCCCO)ccc2N1C(=O)Cc1ccc2ccccc2c1` (stereo not given in full), for which the composite z-score in assay [1] is -0.333; in assay [3], 0.0808; in [4], 1.07; in assay [5], 0.743; in assay [6] it was 0.0495; in assay [7], -0.153. The composite z-score in [8] was 0.0335; in assay [9] it was 0.542; in [10], -0.0297; in [11], 0.232; in [13], -0.0931; in assay [14] it was -0.046. Further, the composite z-score in [15] was 0.244; in assay [16], 1.29; in assay [17], 0.201; in assay [18], -0.869; in assay [19], -0.353; in assay [20] it was -0.474. The compound also returned a z-score in assay [2] of 0.482. In assay [12], the composite Z-score is -0.34 (inactive).
Regarding `CC=CC(O)C1C=CC2C(=O)NC(=O)C2N1Nc1ccccn1` (stereo not given), the composite z-score in assay [1] is 0.434; in assay [3], 0.44; in assay [4], -0.242; in assay [5], -1.1; in assay [6], -0.254; in [7] it was -0.0211. The composite z-score in assay [8] is 0.342; in assay [9], 0.372; in assay [10], 0.439; in assay [11], 0.456; in [13], -0.0362; in [14], -0.112. In addition, the composite z-score in [15] is 0.463; in assay [16], 0.717; in [17], 0.654; in assay [18], 0.463; in [19], 1.04; in [20], 0.855. The z-score in [2] is 0.634. In addition, the composite Z-score in assay [12] was 0.289 (inactive).
With `COc1cc(NN2C(C(O)c3ccc(I)cc3)C=CC3C(=O)N(c4ccccc4)C(=O)C32)cc(OC)c1OC` (stereo not given), the composite z-score in assay [1] was 1.46; in [3] it was 0.391; in [4], 1.85; in [5], 0.663; in assay [6] it was 0.136; in [7] it was 0.213. Moreover, the composite z-score in assay [8] is 1.23; in [9] it was 1.64; in [10] it was 1.68; in assay [11], 0.499; in assay [13] it was 0.185; in [14], -0.0501. Besides, the composite z-score in assay [15] was 0.758; in assay [16], 3.02; in assay [17], 0.0865; in assay [18], 1.32; in assay [19], -0.357; in assay [20], 1.01. In addition, the z-score in [2] was -0.573. In assay [12], the composite Z-score was 1.59 (inactive).
`CC(C)C[C@@H]1NC(=O)[C@@]23C(=O)N[C@@H](Cc4ccccc4)C2[C@H](C)[C@@]2(C)O[C@H]2C3/C=C/C/C=C\CNC(=O)[C@@H](C)NC1=O` (stereo not given in full): the composite z-score in assay [1] is -0.702; in assay [3] it was 0.58; in [4] it was -0.463; in [5], -1.19; in assay [6], -0.228; in assay [7], 0.0899. Further, the composite z-score was -0.636 in assay [8]; -0.212 in assay [9]; -0.116 in assay [10]; 0.663 in [11]; -0.251 in assay [13]; -0.196 in assay [14]. Further, the composite z-score in assay [15] is 0.449; in assay [16], -0.128; in assay [17], -0.217; in [18], -0.604; in assay [19], 0.643; in assay [20], 0.075. Besides, the z-score in assay [2] was 0.0935. Also, in assay [12], the composite Z-score was -0.106 (inactive).
Consider `O=C(N1CCOCC1)[C@@]1(CCS(=O)(=O)c2ccccc2)N=C(c2ccc(OCCCO)cc2)O[C@H]1c1ccccc1`, for which the composite z-score was 1.1 in assay [1]; -0.563 in assay [3]; 2.58 in assay [4]; 1.33 in assay [5]; -0.0084 in assay [6]; -0.0441 in [7]. The composite z-score in assay [8] is -0.273; in assay [9], 1.85; in assay [10], 2.84; in [11], 1.06; in [13], 0.211; in [14], 0.0228. Also, the composite z-score in assay [15] is 0.853; in [16], 3.1; in assay [17], -0.152; in [18], 1.31; in assay [19], -0.56; in assay [20], 1.2. For the same compound, the z-score in assay [2] was -0.892. For the same compound, the composite Z-score in [12] was 0.55 (inactive).
